Source: PubChem
Cruzain inh noDet: cruzain (T. cruzi) inhibition without detergent. P25779. purified cruzain, Z-FR-AMC fluorescence, no detergent. Potency, µM, for the others: max response, negative = inhibition, most hits filed as inhibitors. actives 2.3% (n = 200,000). AID 1476;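 also: plate controls were enzyme without inhibitor for no effect and buffer without enzyme for full effect; nearly all actives have a fitted effect of over 40% in size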
Target sequence (P25779 123-467 limits assumed): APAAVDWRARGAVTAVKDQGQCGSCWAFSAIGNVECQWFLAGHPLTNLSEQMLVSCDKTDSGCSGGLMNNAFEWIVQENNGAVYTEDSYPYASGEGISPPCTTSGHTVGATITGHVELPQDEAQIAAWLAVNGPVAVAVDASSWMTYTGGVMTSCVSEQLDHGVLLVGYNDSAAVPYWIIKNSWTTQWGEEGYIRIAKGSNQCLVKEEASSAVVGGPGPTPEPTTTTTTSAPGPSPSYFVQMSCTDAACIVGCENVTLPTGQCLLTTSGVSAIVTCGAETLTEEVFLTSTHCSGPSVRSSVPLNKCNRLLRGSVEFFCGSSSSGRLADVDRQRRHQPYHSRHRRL
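Purified cruzain at 1.5 nM, pre-incubated 15 min with compound at room temperature in 100 mM sodium acetate pH 5.5, 5 mM DTT, 0.00005% Triton X-100. Reaction started with 2 uM Z-FR-AMC; AMC fluorescence increase over 60 s gives rate.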
Cruzain Triton: inhibitors of Trypanosoma cruzi cruzain with detergent; P25779; purified cruzain, Z-FR-AMC fluorescence, 0.01% Triton; Potency, µM, without a hit: max response, negative = inhibition, actives largely listed as inhibitors; actives 0.43% (n = 200,000);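 also: plate controls were neutral wells for no effect and buffer without enzyme for full effect; nearly all actives have a fitted effect of over 40% in size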
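Cruzain (1.5 nM) preincubated 15 min at RT with compound in 100 mM sodium acetate pH 5.5, 5 mM DTT, 0.01% Triton X-100. Reaction started with 2 uM Z-FR-AMC; AMC fluorescence (ex 360/em 450 nm) change over 60 s gave rate.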
Papain inh: papain (Carica papaya) inhibition counter-screen. purified papain, Z-FR-AMC fluorescence cleavage. actives 41% (n = 410). shares compounds with Cruzain Triton. Potency, µM, without a hit: max response, negative = inhibition, hits mostly inhibitors;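 also: 0% = no-compound wells and -100% = no-enzyme wells; nearly all actives have a fitted effect of over 35% in size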
Target sequence (P00784 whole entry, looked up): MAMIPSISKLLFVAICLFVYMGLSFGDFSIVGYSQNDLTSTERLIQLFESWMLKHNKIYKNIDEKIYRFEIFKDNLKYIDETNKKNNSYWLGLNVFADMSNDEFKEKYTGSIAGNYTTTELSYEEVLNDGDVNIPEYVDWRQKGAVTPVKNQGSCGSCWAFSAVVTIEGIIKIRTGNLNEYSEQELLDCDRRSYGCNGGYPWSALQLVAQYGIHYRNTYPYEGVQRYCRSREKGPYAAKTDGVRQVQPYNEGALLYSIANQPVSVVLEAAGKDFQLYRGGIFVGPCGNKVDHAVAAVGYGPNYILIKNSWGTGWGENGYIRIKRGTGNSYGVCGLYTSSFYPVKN
An asterisk follows results filed as active; ? = inconclusive; . = not tested or not shown. Shown are actives, neighbours in structure and some others; about 2.4% of the full set was active somewhere. Calls follow the shape of the dose curve; as a rule, active = well fitted curve in the direction sought with a large enough effect; inconclusive = small, poorly fitted or top-dose-only effect, or another doubt; inactive = no such curve, though single readings can be large; an effect the other way counts as inactive or inconclusive. Potency is read from the fitted curve at half-maximal effect.

SMILES	Cruzain inh noDet	Cruzain Triton	Papain inh
O=C(CNc1ccccc1)N/N=C/c1ccc([N+](=O)[O-])cc1	-1%	-4%	.
O=C(Nc1cccc(F)c1)N1CC[C@@]2(CCCN(S(=O)(=O)c3ccccc3)C2)C1	2%	-3%	.
COc1ccc2ccc(=O)oc2c1CC=C(C)C	4%	-10%	.
COc1ccc(Oc2nccc(-c3ccc(Cl)cc3)n2)cc1	-3%	2%	.
CCCNC(=O)Cn1c(SCc2ccccc2C)nc2ccncc21	.	.	1%
CCn1c2c(c(=O)n3ncc(C(=O)Nc4ccc(C(=O)OC)cc4)c13)CN(Cc1ccc(OC)cc1)CC2	?	-8%	.
O=C(CNC(=O)C1CCCCC1)OCC(=O)c1ccc(-c2ccccc2)cc1	.	.	-19%
Cc1ccc2c(c1)-c1c(c(C(=O)NCCc3ccccc3)nn1C)CS2	-29%	-1%	.
O=C(O)[C@@H]1Cc2c([nH]c3ccccc23)[C@@H](CCCCO)N1	7%	4%	.
Cc1ccc2cc(CN(Cc3ccco3)Cc3nnnn3Cc3ccco3)c(=O)[nH]c2c1	.	.	-8%
CCc1nn(CC(=O)NC(C)CCc2ccccc2)c(=O)c2cc3c(OC)cccc3n12 (stereo not given)	-1%	1%	.
O=C(c1ccc(OCCN2CCCCC2)cc1)c1c(-c2ccc(O)cc2)sc2cc(O)ccc12	-12%	-5%	-3%
Cc1ccc2[nH]c(=O)c(CN(Cc3ccco3)Cc3nnnn3Cc3ccccc3)cc2c1	.	.	-18%
CNC(=O)C1CCC(Cn2c(=O)c3sccc3n(Cc3ccc(F)cc3)c2=O)CC1 (stereo not given)	15%	-2%	.
C=CC(C)(C)c1[nH]c2ccccc2c1C1=C(O)C(=O)C(c2c[nH]c3c(CC=C(C)C)cccc23)=C(O)C1=O	?	32µM*	4.5µM*
Cc1ccc(C(=O)N/C(=C\c2cccc([N+](=O)[O-])c2)C(=O)OCN2C(=O)c3ccccc3C2=O)cc1	16µM*	0.89µM*	-4%
CC(C)C[C@H](N)c1nnc(S(=O)(=O)Cc2ccc(F)cc2)o1	13µM*	13µM*	3%
COc1cccc(COC(=O)c2ccc(-c3nnn(Cc4cccc(OC)c4)n3)cc2)c1	-16%	1%	.
CC(C)(C)C(=O)O/N=C1/C(=O)N(c2ccccc2)c2ccccc21	20µM*	1.6µM*	25µM*
O=C(CCC(=O)OCC(=O)c1ccc(Cl)cc1)NC1CCCCC1	-8%	-7%	.
O=c1c2ccccc2c(-c2ccccc2)nn1-c1cc(Cl)ccc1[N+](=O)[O-]	?	-1%	.
CCOC(=O)C(C(=O)OCC)N(C#N)c1nc(OC)nc(N(C)C)n1	10µM*	3.5µM*	28µM*
COc1ccccc1N(CC(=O)NCCSc1ccccc1)S(=O)(=O)c1ccc(C)cc1	1%	-6%	.
CCOC(=O)C(C(=O)OCC)N(C#N)c1nc(SC)nc(N(C)C)n1	3.2µM*	2.5µM*	16µM*
O=c1c(-c2cccs2)nc2cnc(Oc3ccccc3)nc2n1Cc1cccs1	?	-1%	.
SMILES	Cruzain inh noDet	Cruzain Triton	Papain inh
CCCCc1ccc(NC(=O)OC)cc1	4%	-2%	.
Cc1cc2c(cc1C)CSC(c1c(O)ccc3ccccc13)SC2	?	3%	.
CCN(CC)CCNC(=O)c1ccc(-c2nc(CN3CCc4ccccc43)c(C)o2)cc1	-3%	-2%	.
CC(C)N=C(NC#N)SCc1ccc(F)cc1	9%	3%	.
COc1ccc(C(=O)/C=C/c2ccc(N3CCCCC3)c([N+](=O)[O-])c2)cc1	-17%	-5%	.
CN1c2cc3c(cc2N=C(c2ccc(C(=O)O)cc2)c2ccccc21)C(C)(C)CCC3(C)C	25%	?	.
Cc1cccc(C2=NN(c3ccccc3)[C@@H](C(=O)N3CCOC3=O)[C@@H]2C)c1	1%	0%	.
CC1CCCN(CCOc2ccc(Br)cc2)C1 (stereo not given)	5%	3%	.
CSSC	-5%	1%	.
O=C(COC(=O)CNC(=O)C1CCCCC1)NC1CCCC1	.	.	32µM*
Cc1ccccc1-n1c(C)cc(/C=C2/C(=N)N3C(c4ccccc4)=CSC3=NC2=O)c1C	3.2µM*	-1%	13%
CCCCNC(=O)Cn1c(SCc2ccccc2C)nc2ccncc21	.	.	-3%
O=C(CNC(=O)C1CCCCC1)OCC(=O)c1ccc(F)cc1	.	.	16µM*
Cc1ccc2[nH]c(=O)c(CN(CCCO)Cc3nnnn3Cc3ccco3)cc2c1	.	.	-1%
Cc1cc(C)cc(Nc2cc(C)nc3nc(-c4ccco4)nn23)c1	-4%	-6%	.
O=c1cc(-c2ccccc2F)nc(-c2ccccc2F)o1	7.9µM*	4.5µM*	8%
Cc1ccc2[nH]c(=O)c(CN(Cc3ccccc3)Cc3nnnn3Cc3ccccc3)cc2c1	.	.	-8%
O=c1c(-c2ccccc2)nc2cnc(N3CCOCC3)nc2n1Cc1cccs1	-4%	4%	.
O=C(CCN1C(=O)/C(=C\c2cccs2)SC1=S)Nc1nccs1	-2%	-6%	.
O=[N+]([O-])c1cc(S(=O)(=O)Nc2ccccc2)ccc1-n1nnc2ccccc21	?	11µM*	-5%
O=c1oc(-c2cccs2)nc2sc3c(c12)CCCC3	?	3%	.
CCc1cc2c(=O)[nH]c(-c3ccncc3)nc2s1	?	8.9µM*	-39%
O=C(Nc1nc2ccccc2s1)c1ccc(Cl)s1	?	0%	.
CCc1cccc(C)c1NC(=O)CCCSc1nc2ccccc2s1	-5%	-6%	.
O=C(Nc1nc(-c2ccccc2)c(-c2ccccc2)s1)c1ccc(S(=O)(=O)N(CCCl)CCCl)cc1	4µM*	-2%	17%
SMILES	Cruzain inh noDet	Cruzain Triton	Papain inh
Cc1cc(NC(=O)c2ccc(Cl)c(Cl)c2)ccc1-c1cc2ccccc2oc1=O	17%	2%	.
Cc1cccc(N)c1C	7%	2%	.
O=[N+]([O-])c1ccc(Oc2ccc(-c3cnc4ccccc4n3)cc2[N+](=O)[O-])cc1	?	-2%	.
Fc1ccc(Nc2nc(-c3ccc(F)cc3)c3c(n2)-c2ccccc2OC3)cc1	?	-9%	.
O=C(Cc1ccccc1)Nc1ccccc1N1CCN(c2ccccc2)CC1	-22%	-3%	.
CCCSc1nnc2n(-c3ccc(OC)cc3)c(=O)c3c4c(sc3n12)COC(C(C)C)C4 (stereo not given)	-5%	0%	.
O=C(CS(=O)(=O)c1cccc2nsnc12)Nc1ccc(F)cc1F	-2%	-3%	.
N#Cc1c(N2CCCC(O)C2)nc(N)c2c(N)nc3c(c12)CC(=O)N3C12CC3CC(CC(C3)C1)C2 (stereo not given)	2%	-15%	.
CC(C)c1ccc(Cc2cnc(NC(=O)c3ccc4c(c3)CC(c3ccccc3)OC4=O)s2)cc1 (stereo not given)	?	0%	.
COc1ccc(NS(=O)(=O)c2ccc(-n3nnc4ccccc43)c([N+](=O)[O-])c2)cc1	?	-6%	.
CCOc1ccc(NC(=O)Cn2c(=O)cc(C)c3c(C)nn(-c4ccc(CC)cc4)c32)cc1	8%	1%	.
Cc1ccc(-n2c(=O)c3c(cnn3C)n(CC(=O)Nc3cc(C)ccc3C)c2=O)cc1	4%	0%	.
COc1ccc(CCNC(=O)c2cc3c(=O)oc4ccc(C)cc4c3s2)cc1OC	13%	2%	.
CCCNc1nc(C#N)nc(Nc2ccccc2)n1	.	.	1µM*
CCOC(=O)c1c(NC(=O)CN2C(=O)NC3(CCCCCC3)C2=O)sc(C)c1-c1ccc(C)cc1	?	-4%	.
